mHTT-CaM PPI inh: mutant huntingtin-calmodulin interaction inhibitors – biochemical, AlphaScreen, primary screen; AID 1671202, 2021; 3.6% of 190,000 active; inhibition, % at 15 µM; AlphaScreen His-mHTT/GST-CaM binding, luminescence;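 note: 0% = both proteins with DMSO and 100% = one protein alone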
Pf apPOL block: Pf-apPOL inhibitors, biochemical, fluorescence; Recombinant Pf-apPOL, molecular beacon fluorescence, 1.5 h; inhibition, % at 10 µM; 0.25% of 210,000 active
Numbers without * were called inactive; . = no result shown. Most compounds without a hit are left out; they make up all but 3.6% or so of the library. Cut-off read from the data, not from the text of the source: active = inhibition above about 50%; inactive = the rest.

SMILES	mHTT-CaM PPI inh	Pf apPOL block
Cc1ccc2c(C(=O)NCc3ccc(C)o3)cc(NC(=O)C3CCC3)cc2n1	64*	12
Cc1c(Cc2ccccc2)sc(NC(=O)CCc2ccccc2)c1C(N)=O	52*	-10
O=S(=O)(Nc1cccc(Cl)c1Cl)c1ccc(F)cc1	2	-3
Cc1cccc(-c2nc(C3CCN(S(=O)(=O)c4ccc(C#N)cc4)CC3)no2)c1	-2	-2
O=[N+]([O-])c1ncn(Cc2cccc(Br)c2)n1	-3	3
Cc1ccc(Nc2nc(-c3ccc(F)cc3)cs2)cc1C	98*	-1
Cc1c(-c2noc(-c3cccc(F)c3)n2)nnn1-c1ccccc1	-10	2
Cc1ccc(N2NC(=O)/C(=C\c3cccc([N+](=O)[O-])c3)C2=O)cc1Cl	77*	0
O=[N+]([O-])c1cccc(Cl)c1N1CCN(c2ccc([N+](=O)[O-])c3cccnc23)CC1	7	-5
CNC(=O)C1CCCN(c2nc3ncn(CC(=O)Nc4ccccc4)c(=O)c3s2)C1 (stereo not drawn)	-12	-6
O=C1Nc2ccccc2/C1=C/c1ccc(Cl)cc1Cl	10	-2
O=C(Nc1cccc(Cl)c1)c1cccc([N+](=O)[O-])c1	92*	-16
N#CC1=C(N)Oc2cc(O)c(C=Nc3ccc(Br)cc3)cc2C1c1ccco1 (stereo not drawn)	100*	1
COc1ccccc1Nc1nc(-c2cc(C)ccc2C)cs1	24	2
Cc1ccc2cccc(SCC(=O)Nc3ccc(F)cc3)c2n1	-1	-14
CCc1cc(C(=O)Nc2cc(C)ccc2F)nc2ccnn12	-16	5
CCCNC(=O)C1CCCN(c2nc3c(s2)c(C)nn3-c2ccc(Cl)cc2)C1 (stereo not drawn)	-5	-8
COc1ccc(-c2c([C@H]3[C@@H]4C=CCC[C@@]4(C)C(=O)N3Cc3ccccc3)ccc3ccccc23)cc1	58*	-5
CCOc1ccccc1NC(=O)c1nn(-c2ccc(OC)cc2OC)c(=O)c2ccccc12	-1	-5
Cc1ccc(-c2ccc(CN3C(C(C)C)C(=O)N(Cc4cn(CC5CCCCC5)nn4)CCS3(=O)=O)cc2)cc1 (stereo not drawn)	17	3
COc1ccc2c(C)nc(Nc3nc4ccccc4c(=O)[nH]3)nc2c1	1	-4
CC(=O)N1CCN(c2cccc(Cl)c2)C(=O)C1C (stereo not drawn)	-8	-1
CSC[C@H]1CN(CCc2ccccc2)C(=O)[C@@H]1CC(=O)Nc1ccc(Br)cc1	63*	-4
COc1ccc(N2COc3ccc4c(c3C2)OC(=Cc2cc(OC)c(OC)c(OC)c2)C4=O)cc1	32	-5
O=C(Cc1ccc([N+](=O)[O-])cc1)Nc1ccc(Nc2ccccc2)cc1	31	-6
SMILES	mHTT-CaM PPI inh	Pf apPOL block
COc1ccc(N2CC(c3nnc(NC(=O)Cc4ccccc4C)o3)CC2=O)cc1 (stereo not drawn)	49	-3
O=C(CSc1n[nH]c(-c2ccncc2)n1)c1ccc(Br)cc1	16	4
CN(C)c1ccc(/C=C2/SC(N3CCCC3)=NC2=O)cc1	7	1
Cn1c(C(=O)NCCCN2CCCCC2)cc2c1CCN(Cc1cccc(F)c1)C2	83*	-4
COc1cccc(C(C)NC(=O)C2CCN(Cc3cn(C)c4ccccc34)CC2)c1 (stereo not drawn)	2	-7
COc1ccc(/C=C(\C#N)c2nc(-c3ccc(OC)c(OC)c3)cs2)cc1O	1	0
CCn1cc(CN2CCC(C(=O)NCc3ccc4c(c3)OCO4)CC2)c2ccccc21	9	-1
Cc1ccc(C)c2sc(N(Cc3cccnc3)C(=O)c3ccnn3C(C)C)nc12	14	-9
COc1ccc([C@H]2C[C@H](n3cc(-c4ccc(F)cc4)nn3)[C@@H](O)CN2Cc2cccs2)cc1	63*	-3
COc1ccc(NC(=O)CN2C(=O)CC(c3ccco3)Sc3ccccc32)c(OC)c1 (stereo not drawn)	92*	-3
CC1=Nc2ccccc2NC(=O)C1Cc1ccccc1 (stereo not drawn)	91*	-9
O=C(NCc1ccc(F)cc1)N1CCc2nc3cc[nH]n3c(=O)c2C1	-3	-3
CC(C)n1cnnc1C1CCN(C(=O)c2n[nH]c3ccccc23)CC1	4	-10
Cc1cccc(Nc2nc(-c3ccccn3)cs2)c1	97*	-1
O=[N+]([O-])c1cc(C(F)(F)F)cc([N+](=O)[O-])c1-n1ccnc1	-8	.
COc1ccc(O)c(C(=O)C=Cc2ccc3c(c2)OCCO3)c1	61*	6
CC(C)C(=O)NCc1csc(C2CCN(C(=O)C3CCCCC3)CC2)n1	-7	-6
C=C(C)COc1ccc2c(=O)c(Oc3ccccc3OCC)c(C)oc2c1	-14	-8
COc1ccc(Cl)cc1NC(=O)CSc1nc(=O)n(CCCO)c2c1CCCC2	57*	-18
c1cc(CN2CCCCC2c2nncn2CC2CC2)co1 (stereo not drawn)	-3	1
O=C(Nc1nnc2ccccn12)c1ccsc1	1	-7

Screens from PubChem.
